Source: PubChem BioAssay (Tox21)
Several values for one entry are separate records, joined by “and”; a condition that tells them apart may be missing. Equal entries are not always repeated. A number with no mark means an inactive call. Inconclusive results are not listed. A call without a number means that no potency is given here. Activity calls are given as the source filed them. Unless noted, the call rests on the fitted dose curve; in most records, active means well fitted curve in the direction sought with a large enough effect in the repeat runs; inconclusive means weak or mixed curves; inactive means no such curve, though single readings can be large; an effect the other way counts as inactive or inconclusive.

Tests used:
[1] = qHTS assay for small molecules that induce genotoxicity in human embryonic kidney cells expressing luciferase-tagged ATAD5 (AID 651632); further: nearly all actives have a fitted effect of over 15% in size; further: potency means the concentration at half of the fitted maximal effect
Outline: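 Quantitative HTS in HEK293T expressing luciferase-tagged ATAD5, whose levels rise upon DNA damage. Exposure ran 16 hr at 37C and 5% CO2, with luminescence read 30 min after Amplite addition at room temperature.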

[2] = qHTS assay for small molecules that induce genotoxicity in human embryonic kidney cells expressing luciferase-tagged ATAD5 - cell viability (AID 651634; calls by dose curve; further: nearly all actives have a fitted effect of over 25% in size; further: potency means the concentration at half of the fitted maximal effect)
Outline: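 After 15.5 hr incubation with compound at 37C, 5% CO2, HEK293T ATAD5-luciferase cells received CellTiter-Fluor reagent; fluorescence intensity was quantified following 30 min at 37C.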

[3] = qHTS assay for small molecule disruptors of the mitochondrial membrane potential - cell viability (AID 720634; calls by dose curve; further: nearly all actives have a fitted effect of over 20% in size; further: potency means the concentration at half of the fitted maximal effect)
Outline: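 ATP-based luminescent viability readout (CellTiter-Glo, 30 min, room temperature) in HepG2 cells multiplexed with the m-MPI membrane potential dye; compound exposure lasted 1 hr at 37 C.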

[4] = qHTS assay for small molecule disruptors of the mitochondrial membrane potential (AID 720635); further: potency means the concentration at half of the fitted maximal effect
Outline: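 HepG2 cells (2,000/well) attached overnight at 37C, then took compound for 1 hr at 37C, 5% CO2. Mito-MPS dye was added for 30 min; fluorescence was read at 490/535 nm (monomers) and 540/590 nm (aggregates).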

[5] = qHTS assay to test for compound auto fluorescence at 590 nm (red) in HepG2 cells (AID 720674)
Outline: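 Compound auto-fluorescence is scored relative to Rose Bengal sodium, measured at 540/590 nm in live HepG2 cultures after 1 hr compound contact (37 C, 5% CO2).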

[6] = qHTS assay to test for compound auto fluorescence at 535 nm (green) in HepG2 cells (AID 720675)
[7] = qHTS assay to test for compound auto fluorescence at 460 nm (blue) in HEK293 cells (AID 720678)
Outline: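 HEK293 cells (2,000/well, medium with 10% dialyzed FBS) attached 4-5 hr, then exposed to compound overnight at 37C, 5% CO2. Blue fluorescence read at 405/460 nm, with triamterene as reference fluorophore.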

[8] = qHTS assay to test for compound auto fluorescence at 590 nm (red) in HEK293 cells (AID 720679)
Outline: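 HEK293 cells (2,000/well, 10% dialyzed FBS) attached 4-5 hr, then dosed with compound or DMSO and incubated overnight at 37C, 5% CO2. Red fluorescence read at 540/590 nm, Rose Bengal sodium as reference fluorophore.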

[9] = qHTS assay for small molecule agonists of the p53 signaling pathway - cell viability (AID 651633; calls by dose curve; further: nearly all actives have a fitted effect of over 30% in size; further: potency means the concentration at half of the fitted maximal effect)
Outline: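 p53RE-bla cells, seeded at 4,000 per well and rested 5 h at 37 C/5% CO2, received compounds in DMSO for 16 h at 37 C. CellTiter-Glo was then added, and luminescence was read after 30 min at room temperature to gauge cytotoxicity.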

Row | SMILES | Potency [1] | Potency [2] | Potency [3] | Potency [4] | Potency [5] | Potency [6] | Potency [7] | Potency [8] | fluorescence, relative to Rose Bengal [5] | fluorescence, % of fluorescein control [6] | fluorescence, % of triamterene [7] | fluorescence, % of fluorescent control [8] | Potency [9]
1 | CC(C)(C)C1=CC(=O)C=C(C(C)(C)C)C1=O | inactive | 30.6 µM (active) | 61.1 µM (active) | 7.7 µM (active) | inactive | inactive | inactive | inactive | – | – | – | – | –
2 | C[C@@H]1CC[C@H]2C(C)(C)[C@H]3C[C@@]12CC[C@@]3(C)O | inactive | inactive | – | 61 µM (active) | inactive | inactive | inactive | inactive | – | – | – | – | –
3 | c1ccc(Nc2cccc3ccccc23)cc1 | inactive | inactive | 54.5 µM (active) | 43.8 µM (active) and 43.3 µM (active) | inactive | inactive | inactive | inactive | – | – | – | – | –
4 | O=C(O)CCn1c2c(c3ccccc31)C[C@H](NS(=O)(=O)c1ccc(F)cc1)CC2 | inactive | inactive | inactive | inactive | inactive | inactive | inactive | inactive | – | – | – | – | –
5 | COC(=O)CC(C)CCC=C(C)C (centres undefined) | inactive | inactive | inactive | inactive | inactive | inactive | – | inactive | – | – | – | – | –
6 | COc1cc(C(C)C)c2c(c1)S(=O)(=O)N(COc1cc(=O)n3cccc(OCCN4CCCCC4)c3n1)C2=O | inactive | inactive | inactive | – | – | – | – | – | 0.436% [at 18.6 µM] | -0.0646% [at 18.6 µM] | 0.0293% [at 18.6 µM] | 0.266% [at 18.6 µM] | –
7 | C[C@@]12C(=O)OC(=O)[C@]1(C)C1CCC2O1 | 902 nM (active) | 3.59 µM (active) | inactive | 0.101 µM (active) | – | – | – | – | 0.463% [at 18.6 µM] | -0.0054% [at 18.6 µM] | -0.421% [at 18.6 µM] | -0.0987% [at 18.6 µM] | –
8 | CCCCCCC(C)Nc1ccc(Nc2ccccc2)cc1 (centres undefined) | inactive | inactive | – | 30.6 µM (active) | inactive | inactive | inactive | inactive | – | – | – | – | –
9 | O=C1NCN(c2ccccc2)C12CCN(CCCC(c1ccc(F)cc1)c1ccc(F)cc1)CC2 | inactive | 26.6 µM (active) | 21.1 µM (active) | 19.7 µM (active) | inactive | inactive | inactive | inactive | – | – | – | – | –
10 | CCCCCCCCCCCCN(CCO)CCO | inactive | – | – | – | inactive | inactive | inactive | inactive | – | – | – | – | 54.3 µM (active)
11 | CCCCCCCOC(=O)c1ccc(O)cc1 | inactive | inactive | 27.3 µM (active) | 8.64 µM (active) and 8.63 µM (active) | inactive | inactive | inactive | inactive | – | – | – | – | –
12 | Nc1cc(Cl)c([N+](=O)[O-])cc1O | inactive | 68 µM (active) | inactive | 19.2 µM (active) | inactive | inactive | – | inactive | – | – | – | – | –
13 | CN1CCN(C2Cc3ccccc3Sc3ccc(Cl)cc32)CC1 (centres undefined) | inactive | inactive | inactive | – | inactive | inactive | – | inactive | – | – | – | – | –
14 | CSc1c(Cl)c(Cl)c(Cl)c(Cl)c1Cl | inactive | inactive | inactive | – | inactive | inactive | – | inactive | – | – | – | – | –
15 | CC(C(O)c1ccccc1)N(C)CCOC(c1ccccc1)c1ccccc1 (centres undefined) | inactive | inactive | inactive | – | inactive | inactive | – | inactive | – | – | – | – | –
16 | CC(=O)Nc1ccc(O)cc1 | inactive | inactive | inactive | inactive | inactive | inactive | inactive | inactive | – | – | – | – | –
17 | CCCCCCCC/C=C\CCCCCCCC(=O)N(C)CC(=O)O | inactive | – | – | – | inactive | inactive | inactive | inactive | – | – | – | – | 43.3 µM (active)
18 | Clc1ccccc1CN1CCc2sccc2C1 | inactive | inactive | inactive | 26.6 µM (active) | inactive | inactive | inactive | inactive | – | – | – | – | –
19 | COc1cccc(CCc2ccccc2OCC(CN(C)C)OC(=O)CCC(=O)O)c1 (centres undefined) | inactive | inactive | inactive | – | inactive | inactive | inactive | inactive | – | – | – | – | –
20 | CCN(CC)CCCN(c1ccccc1)C1Cc2ccccc2C1 | inactive | 23.7 µM (active) | 29.8 µM (active) | – | inactive | inactive | – | inactive | – | – | – | – | –
21 | CCc1ccc(O)c(C(C)(C)C)c1 | inactive | inactive | inactive | 8.63 µM (active) | inactive | inactive | inactive | inactive | – | – | – | – | –
22 | CCCCCCCCCCCCCC[n+]1ccccc1 | inactive | inactive | inactive | 21.7 µM (active) | inactive | inactive | inactive | inactive | – | – | – | – | –
23 | Cc1ccc2ccc3cccc4ccc1c2c34 | inactive | inactive | inactive | 38.5 µM (active) | inactive | inactive | inactive | inactive | – | – | – | – | –
24 | C=C[C@](C)(O)CC[C@@H]1[C@@]2(C)CCCC(C)(C)[C@@H]2CC[C@@]1(C)O | inactive | – | – | 43.3 µM (active) | inactive | inactive | inactive | inactive | – | – | – | – | 61.1 µM (active)
25 | CCN(CC)c1ccc(N)cc1 | inactive | – | – | 49.9 µM (active) | inactive | inactive | inactive | inactive | – | – | – | – | inactive
26 | CCCOc1sc(C(=O)N2CCC(c3cc(CN)ccc3F)CC2)c(C)c1Br | inactive | inactive | inactive | – | inactive | inactive | inactive | inactive | – | – | – | – | –
27 | Clc1ccc(C(Cn2ccnc2)OCc2ccsc2Cl)c(Cl)c1 (centres undefined) | inactive | – | inactive | – | inactive | inactive | inactive | inactive | – | – | – | – | –
28 | COc1ccc2sc(C(=O)Nc3nnn[nH]3)c(OC(C)C)c2c1 | inactive | – | inactive | – | inactive | inactive | inactive | inactive | – | – | – | – | –
29 | S=C(SSSSSSC(=S)N1CCCCC1)N1CCCCC1 | – | – | inactive | – | – | – | – | – | -0.0183% [at 18.6 µM] | -0.0182% [at 18.6 µM] | – | 0.199% [at 18.6 µM] | –
30 | CN1[C@@H]2CC[C@H]1CC(OC(=O)C(CO)c1ccccc1)C2 (some centres undefined) | – | – | inactive | inactive | inactive | inactive | inactive | inactive | – | – | – | – | –
